Screens from PubChem.
Shiga inhibitor: Shiga toxin inhibition. AID 2315. inhibition, % at 38.7 µM. Vero cells, Shiga toxin protein synthesis inhibition reporter. 290,000 compounds, 9.2% hits; in the data active means inhibition mostly above about 28%, no sharp cut-off; inactive means mostly below about 43%
Pf growth 96h: P. falciparum growth inhibition at 96 hour, primary screen for plastid delayed-death inhibitors. AID 504834. P. falciparum luciferase reporter growth, 96 h. 320,000 compounds, 6.9% hits. Potency, µM (titrated, usually from 28.7 µM), most hits filed as inhibitors
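96 h incubation, 37 C, 5% CO2, of luciferase-reporter P. falciparum-infected RBCs (2% hematocrit, 0.05% parasitemia final) with test compounds; endpoint luminescence.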
Sm TGR block: S. mansoni TGR enzyme inhibition. Q962Y6. purified TGR, DTNB reduction, TNB absorbance 405 nm. Potency, µM (series often up to 114 µM), hits mostly inhibitors. 360,000 compounds, 3% hits. AID 485364; further: nearly all actives have a fitted effect of over 60% in size
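Kinetic colorimetric format: TGR-catalysed, NADPH-driven DTNB reduction monitored via TNB absorbance. Enzyme dispensed at 20 nM; compound exposure 15 min at room temperature before reaction start.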
Cycloheximide cs: counter-screen hit for Shiga toxin inhibitors, cycloheximide. cell reporter, cycloheximide protein synthesis inhibition counterscreen. max response, %. 300,000 compounds, 12% hits. AID 2314; in the data active means max response mostly above about 13%, no sharp cut-off; inactive means mostly below about 14%; further: read at 38.3 µM for the half of the compounds with a filed dose
Pf growth 48h: P. falciparum growth inhibition at 48 hours (one generation); P. falciparum luciferase growth in erythrocytes, 48 h; Potency, µM (series often up to 28.7 µM), usual class: inhibitors; 310,000 compounds, 5.9% hits; AID 504832
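Parasite viability was followed by luminescence of a genomically integrated firefly luciferase. Cultures held 0.1% parasitemia at 2% hematocrit (final), incubated under 5% CO2 at 37 C.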
NS1 function inh: inhibitors of influenza NS1 protein function; Potency, µM (doses to about 46.1 µM); 270,000 compounds, 0.4% hits; AID 2326; calls by dose curve; further: actives are rising curves; nearly all actives have a fitted effect of over 50% in size
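Growth recovery, yeast-based: influenza A NS1 expressed in S. cerevisiae causes slow growth, and suppressors are detected by OD600. The parent strain without NS1 is used as positive control.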
Of the large screens only hits and unclear results are named; the others gave an inactive call; ! = not confirmed by another sample. Sampled rows, rich in hits. Any-hit rate of the full collection: about 21%. Unless noted, the call rests on the fitted dose curve; in most records, active means well fitted curve in the direction sought with a large enough effect; inconclusive means small, poorly fitted or top-dose-only effect, or another doubt; inactive means no such curve, though single readings can be large; an effect the other way counts as inactive or inconclusive.

COc1ccc(OC)c(C(O)C2CCCCN2)c1 (centres undefined)	Pf growth 96h 3.3µM, Pf growth 48h inconclusive (no result: Shiga inhibitor)
CC=C(/C(=C/C)c1ccc(O)cc1)c1ccc(O)cc1	Pf growth 96h inconclusive (no result: Shiga inhibitor, Sm TGR block, Cycloheximide cs, NS1 function inh)
C[n+]1c(-c2ccccc2)sc2ccccc21	Sm TGR block inconclusive, Pf growth 48h inconclusive
NC(=O)C1CCN(C2CC(=O)N(Cc3ccc(N4CCCC4=O)cc3)C2=O)CC1 (centres undefined)	Sm TGR block 35.5µM (no result: Pf growth 96h)
COc1cc(/C=C/C(=O)NCC2CCCCC2)cc(OC)c1OC	Pf growth 96h inconclusive
Cn1c(COc2cccc3cccnc23)nnc1SCC(=O)O	Pf growth 96h 10.4µM
Cc1ccc(N(C)S(=O)(=O)c2nnc(NC(=O)c3ccco3)s2)cc1	Sm TGR block inconclusive
Cc1ccc(C2CC(c3cccs3)=NN2C(=O)CSc2nc(=O)n3cc(C)ccc3n2)cc1 (centres undefined)	Pf growth 96h 5.2µM, Pf growth 48h inconclusive (no result: Shiga inhibitor, Cycloheximide cs, NS1 function inh)
CCCCNC(=O)c1cc(-c2ccc3c(c2)OCO3)on1	Shiga inhibitor 57, Cycloheximide cs 38
CCCN1CCN(CCCNC(=O)c2cc3c(s2)-c2ccccc2OC3)CC1	Pf growth 96h inconclusive, Pf growth 48h inconclusive
C/C=C/c1ccc(OCC(O)CN(C)Cc2ccc(SC)cc2)c(OC)c1 (centres undefined)	Pf growth 96h inconclusive (no result: Pf growth 48h)
CN(C)/C=C/c1oc2ccc(O)cc2c1[N+](=O)[O-]	Shiga inhibitor 146.3 (no result: NS1 function inh)
CC1(C)CC(=O)C=C(c2ccc(I)cc2)C1	Pf growth 96h inconclusive, Pf growth 48h 4.7µM (no result: Shiga inhibitor, Cycloheximide cs, NS1 function inh)
CC(C)N(Cc1nccn1C)C(=O)c1ccc2oc(Cc3ccccc3)nc2c1	Pf growth 48h inconclusive
Cc1c(C(=O)N2CCC(C)CC2)c(S(=O)(=O)NCc2ccccc2)c(C)n1C	none (no result: Shiga inhibitor, Pf growth 96h, Cycloheximide cs, Pf growth 48h, NS1 function inh)
CC1CCC(NC(=O)N(CCCl)N=O)CC1 (centres undefined)	Pf growth 96h 6.75µM, Pf growth 48h 5.36µM (no result: Shiga inhibitor, Sm TGR block, Cycloheximide cs, NS1 function inh)
COc1ccccc1CNC(=O)COC(=O)[C@H](Cc1c[nH]c2ccccc12)NC(=O)c1cccs1	none
CCC(=O)Nc1ccc(CC)cc1-c1nc2ccccc2n(CC(=O)Nc2cccc(OC)c2)c1=O	none (no result: Shiga inhibitor, Pf growth 96h, Cycloheximide cs, Pf growth 48h, NS1 function inh)
CCn1ccnc1CNC(=O)c1ccc2oc(CCCc3ccccc3)nc2c1	Shiga inhibitor 32, Cycloheximide cs 19, Pf growth 48h inconclusive
Cc1cc(C)c2c(c1)[C@@H]1C=CC[C@@H]1[C@H](c1ccc(S(=O)(=O)N3CCOCC3)cc1)N2	Sm TGR block 2.8µM, Pf growth 48h 10µM, NS1 function inh inconclusive
Cc1cccc(Nc2nc(N)c([N+](=O)[O-])c(N3CC(C)CC(C)C3)n2)c1 (centres undefined)	Pf growth 96h inconclusive, Pf growth 48h 13µM
Cc1ccc(Cn2cccc(-c3nc4ccccc4s3)c2=O)cc1	Shiga inhibitor 70.3, Cycloheximide cs 43.4
CCCCCCNC(=O)c1cn(CC)c2cc(N3CCN(C)CC3)c(F)cc2c1=O	Pf growth 96h 2.6µM, Pf growth 48h 4.7µM
C#CCOCCOCCOCCNc1nc(N2CCN(C(=O)Cn3cc(CCCCN)nn3)CC2)nc(N2CCN(C(=O)Cn3cc(CC(C)O)nn3)CC2)n1 (centres undefined)	none
O=C(Nc1ccon1)c1cc(-c2ccccc2)nc2ccccc12	Pf growth 48h 7.38µM (no result: Pf growth 96h)
O=C(c1ccccc1)N1N=C(C(F)(F)F)CC1(O)c1ccccc1 (centres undefined)	none (no result: Shiga inhibitor)
Cc1ccc(C(=O)Oc2ccc(C(=O)COC(=O)C3CC(=O)N(Cc4ccco4)C3)cc2)cc1 (centres undefined)	Shiga inhibitor 68, Pf growth 96h inconclusive, Sm TGR block inconclusive, Cycloheximide cs 29
O=C(c1cccnc1)N1CCN(C/C=C/c2ccccc2)CC1	none (no result: NS1 function inh)
COc1ccc(C2CC(=O)N(CC(=O)Nc3cccc(C)c3C)c3ccccc3S2)cc1OC (centres undefined)	none (no result: Shiga inhibitor, Pf growth 96h, Cycloheximide cs, Pf growth 48h, NS1 function inh)
CCCCCCOc1ccc(N2C(=O)CC(N(CCc3ccc(S(N)(=O)=O)cc3)C(C)=O)C2=O)cc1 (centres undefined)	Pf growth 48h inconclusive (no result: Sm TGR block)
CN(C)c1ccc(/C=C/c2cc[n+](C)c3ccccc23)cc1	Pf growth 96h inconclusive, Cycloheximide cs 27, Pf growth 48h 1µM (no result: Sm TGR block)
O=S(=O)(Nc1ccc(O)c2ccccc12)c1cccs1	Sm TGR block 20µM
NC(N)=N/N=C/c1cccc([N+](=O)[O-])c1O	Pf growth 48h inconclusive
N#Cc1cc([N+](=O)[O-])ccc1N1CCN(c2ccccc2O)CC1	Shiga inhibitor 71.1, Cycloheximide cs 43.3 (no result: NS1 function inh)
COc1ccc(NC(=S)N2CCN(S(=O)(=O)c3ccccc3)CC2)cc1OC	Pf growth 96h inconclusive
COc1cccc(-c2cc(C(=O)NCCc3ccc(OC)c(OC)c3)no2)c1	none (no result: Shiga inhibitor, Pf growth 96h, Cycloheximide cs, Pf growth 48h, NS1 function inh)
O=C(Oc1ccc2c(=O)c(Cl)coc2c1)c1ccncc1	Sm TGR block 8.9µM
CCn1cc(C(=O)NCCc2ccccc2)c(=O)c2cc(F)c(N3CCN(C)CC3)cc21	Pf growth 96h inconclusive, Cycloheximide cs 13, Pf growth 48h 10µM
Cc1ccc(-c2onc3ccc(C4OCCO4)cc23)cc1	Shiga inhibitor 71, Pf growth 96h inconclusive, Cycloheximide cs 14 (no result: NS1 function inh)
O=C1NC(=O)C2(Cc3c(nc4ccccn4c3=O)N3CCCCCC32)C(=O)N1Cc1ccccc1 (centres undefined)	Pf growth 96h 5.22µM, Pf growth 48h inconclusive
Cc1ccc(NC(=O)c2nsc(Cl)c2Cl)cc1	Shiga inhibitor 70, Cycloheximide cs 56
CCCOc1ccc(CNC(=O)c2ccc3c(c2)N(Cc2ccccc2)CCS3)cc1	none (no result: Shiga inhibitor, Pf growth 96h, Cycloheximide cs, Pf growth 48h, NS1 function inh)
O=C(O)c1ccccc1C(=O)c1ccc(N2CCCC2)c([N+](=O)[O-])c1	Pf growth 96h 11.7µM
CC(=O)c1ccc(N2CCN(c3ccccc3O)CC2)c([N+](=O)[O-])c1	Cycloheximide cs 6.0
CCOc1ccc(NC(=O)C2CCN(S(=O)(=O)c3c(C)noc3C)CC2)cc1	Pf growth 96h 7.38µM
NC(=O)CSc1nnc2n(N)c(=O)c3ccccc3n12	Pf growth 96h inconclusive
O=C(O)c1cccc(-c2nc(-c3ccccc3C(F)(F)F)no2)c1	Pf growth 96h inconclusive, Pf growth 48h 4.15µM (no result: Shiga inhibitor, Sm TGR block, Cycloheximide cs, NS1 function inh)
CCOP(=S)(OCC)SCC(=O)NC(C)(CC)C(=O)O (centres undefined)	Pf growth 96h 7.38µM (no result: Pf growth 48h)
O=C(CSc1nnc2ncccn12)Nc1cccc2ccccc12	none
O=C(NCC1CCCO1)c1cc(-c2ccncc2)nc2ccccc12 (centres undefined)	none (no result: Shiga inhibitor, Cycloheximide cs, NS1 function inh)
CCCCCn1c(=O)c(C(=O)NCCc2ccccc2)c(O)c2ccccc21	Pf growth 96h 5.9µM, Pf growth 48h 15µM (no result: Shiga inhibitor)
Cc1ccccc1-n1c(SCC(=O)c2c(N)n(C)c(=O)n(C)c2=O)nc2sc3c(c2c1=O)CCCC3	Pf growth 96h 0.928µM, Pf growth 48h 3.7µM
CC1(C)Cc2nc3sc(C(=O)NCCCO)c(N)c3cc2CS1	Cycloheximide cs 31 (no result: Sm TGR block)
CCC(=O)Nc1c(S(=O)(=O)c2ccccc2)c2nc3ccccc3nc2n1C(C)c1ccccc1 (centres undefined)	Pf growth 96h 12µM, Pf growth 48h 12µM
CCCN1C(C(=O)c2ccccc2)=C(OC(=O)c2ccc(F)cc2)c2ccccc2S1(=O)=O	none (no result: Shiga inhibitor, Pf growth 96h, Cycloheximide cs, Pf growth 48h, NS1 function inh)
Cc1ccc2c(c1)N(CC(=O)NC1CCCC(C)C1C)C(=O)c1cccnc1O2 (centres undefined)	Pf growth 48h inconclusive
Cc1oc2ncn(CC(C)C)c(=O)c2c1C(=O)N1CCN(c2ccc(F)cc2)CC1	none (no result: Shiga inhibitor, Pf growth 96h, Cycloheximide cs, Pf growth 48h, NS1 function inh)
